A selection: hits, their analogues and other compounds. The true share with any hit is near 2.6%.
Nrf2 activator: activates Nrf2 signaling; AREc32 ARE-luciferase reporter (MCF7-derived line), luminescence, 24 h; Potency, µM (series often up to 46.1 µM), without a hit: at the highest dose activation, actives largely listed as activators; 410,000 compounds, 0.31% hits; note: potency is the fitted concentration of half-maximal effect; % of control where 0% means no effect; nearly all actives have a fitted effect of over 65% in size
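Steps: seed AREc32_Fluc cells (1000/well, 5% FBS OPTI-MEM); incubate overnight at 37 deg C; add 23 nL compound; incubate 24 hr; add Steady-Glo; hold 30 min RT; read luminescence.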
Nrf2 block: inhibitors of Nrf2 signaling. AID 504444. A549 ARE-Fluc reporter, luciferase luminescence, 18-24 h. Potency, µM (top dose mostly 46 µM), for inactives: at the top dose activity change, negative = inhibition, usual class: inhibitors. 360,000 compounds, 2.1% hits; note: potency is the fitted concentration of half-maximal effect; % is set by controls: 0 for no effect and ±100 for the full control effect; nearly all actives have a fitted effect of over 60% in size
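Nrf2 function is reported as luminescence of an ARE-controlled luciferase in A549 cells. Compounds were tested at several concentrations, and a CellTiter-Fluor read on the same wells flagged cytotoxicity.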
CCT chaperon mod: changes cytosolic chaperonin activity; purified chaperonin ATPase assay, HTRF ADP detection, 30 min; 360,000 compounds, 0.3% hits; activity change, % (test concentration not listed), hits read low; in the data active = activity change below about -30%; note: % is set by controls: 0 for no effect and ±100 for the full control effect
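TRiC (40 or 20 nM final, by batch activity) in 30 mM Tris pH 7.4, 100 mM KCl, 5 mM MgCl2, 1 mM DTT was treated with compound at 76 uM single dose, then 10 uM ATP, 30 min at 37 °C. ADP was read by HTRF Transcreener.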
A549 tox: kills or reduces viability of A549 cells in Nrf2 counter-screen; 390,000 compounds, 0.16% hits; Potency, µM (top dose mostly 46 µM), for inactives: at the top dose activity change, negative = cytotoxicity, usual class: inhibitors; A549 ARE-Fluc cells, CellTiter-Fluor viability, 18-24 h; note: potency is the fitted concentration of half-maximal effect; % is set by controls: 0 for no effect and ±100 for the full control effect
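A549 ARE-Fluc cells in 5% FBS OPTI-MEM, 5000 cells/well, rested 2 h then exposed to compounds in concentration-response for 18-24 h at 37 °C. Viability by CellTiter-Fluor fluorescence (Ex 405/Em 525) after 30 min; luciferase luminescence (BugLite, 15 min, RT) read afterwards.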
TCR activator: activates T cell receptor signaling. primary human leukocytes, anti-CD3, IL-2 HTRF, 48 h. Potency, µM (doses to about 9.22 µM), for inactives: top-dose activation of IL-2 secretion, actives largely listed as activators. 330,000 tested, under 10 active; note: % of control where 0% means no effect
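Primary human leukocytes incubated 48 hr with anti-CD3 beads plus compound, without co-stimulation. Secreted IL-2 measured by HTRF (europium cryptate/d2 anti-IL-2 pair, 320 nm excitation, 665 nm emission).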
AT treatment: potential ataxia-telangiectasia treatments restoring KAP-1 phosphorylation. Potency, µM (doses to about 57.5 µM), for the others: top-dose activation, hits mostly activators. F2112 A-T fibroblasts, KAP-1 phosphorylation AlphaLISA; neocarzinostatin DNA damage 30 min before lysis. 320,000 compounds, 0.19% hits; note: potency is the fitted concentration of half-maximal effect; % of control where 0% means no effect; nearly all actives have a fitted effect of over 45% in size
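ATM-like activity read as KAP-1 phosphorylation via AlphaLISA donor/acceptor antibody pairs after lysis and 6 hr at 25C. Cells were ATM-null patient fibroblasts (F2112, hTERT), dosed 60 min, then exposed to the DSB inducer NCS for 30 min.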
Active calls of the source: *; ? = inconclusive; · = no result given; [ ] = dose if it differs, or a comment. Unless noted, calls come from the whole dose curve; as a rule, active = well fitted curve in the direction sought with a large enough effect; inconclusive = small, poorly fitted or top-dose-only effect, or another doubt; inactive = no such curve, though single readings can be large; an effect the other way counts as inactive or inconclusive.

SMILES	Nrf2 activator	Nrf2 block	CCT chaperon mod	A549 tox	TCR activator	AT treatment
COc1ccc(N2CCN(C(=O)c3nc(-c4ccc(Cl)cc4)n4c3CCCCC4)CC2)cc1	-1%	-4%	·	-9%	·	·
COc1ccccc1OCCn1nnc2ccccc21	3%	?	-55*	2%	·	-3%
COc1ccccc1N1CC(C(=O)OC(C)C(=O)N2CCCc3ccccc32)CC1=O (stereo not given)	-1%	8%	-60*	4%	2%	-14%
O=[N+]([O-])c1cc([N+](=O)[O-])c(Oc2c(F)cc(F)cc2F)cc1NN1CCCCC1	2%	-11%	0	-8%	0%	3%
COc1cc(/C=C(\C#N)c2nc3ccc(C)cc3[nH]2)cc([N+](=O)[O-])c1O	7%	?	1	21µM*	8%	-4%
Cc1ccc(-c2nnc(Nc3ccc4c(c3)nc(C)n4C)c3ccccc23)cc1	3%	21µM*	-1	?	·	-3%
CCC1CCCCN1CCNC(=O)C1CCN(S(=O)(=O)c2cccc3nsnc23)CC1 (stereo not given)	0%	0%	-74*	-2%	-12%	-1%
O=C(CC1SC(=Nc2ccc(OC(F)F)cc2)N(CCC2=CCCCC2)C1=O)Nc1ccccc1F (stereo not given)	7%	21µM*	0	-17%	2%[46.1 µM]	0%
O=C(COC(=O)CNC(=O)c1ccco1)Nc1ccccc1OC(F)F	-1%	8%	2	3%	-4%	17%
CCCC(=O)N1CCN(c2ccc(NC(=O)c3ccc([N+](=O)[O-])o3)cc2Cl)CC1	?	16µM*	0	?	-6%	-6%
COc1ccc(N2CCN(C(=O)COC(=O)c3c(-c4ccccc4)noc3C)CC2)cc1	3%	-29%	0	1%	·	2%
CC(C)OC(=O)c1cn(-c2ccccc2)nc1-c1ccco1	3.2µM*	-10%	-4	1%	-1%	19%
Fc1ccc(CN2CCN(c3ncnc4scc(-c5ccccc5)c34)CC2)cc1	0%	23µM*	0	-3%	-14%	13%
O=C1Nc2cc(C(=O)N3CCN(c4ccccn4)CC3)ccc2S/C1=C\c1ccccc1	1%	23µM*	-42*	-2%	0%	-4%
Cc1c(P(=S)(c2ccccc2)c2ccccc2)[n+]2ccccc2n1CC(=O)c1ccccc1	·	-7%	·	3%	·	·
N=c1n(CCN2CCCCC2)c2ccccc2n1CC(=O)c1ccc(Cl)c(Cl)c1	8%	1%	-1	-15%	2%	35µM*
CN(C(=O)c1cccc(NC(=O)Cc2ccc(NC(=O)C3CCCN(C(=O)CCc4ccccc4)C3)cc2)c1)C1CCCCC1 (stereo not given)	5%	10µM*	0	-12%	-4%	·
Cn1c(=O)c2c(ncn2CC(=O)Nc2cc(S(=O)(=O)N3CCCCC3)ccc2Cl)n(C)c1=O	2%	21µM*	-1	-2%	-2%	11%
CCOc1ccccc1CNS(=O)(=O)c1cnc(N)nc1	-1%	·	·	1%	·	·
CCCN(Cc1cccs1)C(=O)Nc1ccc(F)c(Cl)c1	4%	-14%	·	10%	·	·
Cc1cccc(N(CC(=O)NCCSCc2ccc(Cl)cc2)S(C)(=O)=O)c1C	5%	?	·	-2%	·	·
COc1cccc(CN(C)C(=O)c2ccc(NS(=O)(=O)c3ccc4[nH]c(=O)[nH]c4c3)cc2)c1OC	-1%	7%	-4	-2%	-2%	6%
O=C(CSCc1ccc(Cl)cc1)N/N=C/c1ccc(OCC(=O)Nc2ccccc2)cc1	0%	?	-53*	-5%	2%	-3%
Cc1cc(C(=O)Nc2cccc(/C=C/C(=O)O)c2)c(C)o1	0%	-4%	-1	3%	·	-5%
CCCc1cc(-c2n[nH]c(C(=O)OCC)c2-c2cscn2)c(O)cc1O	-1%	29µM*	-2	-12%	4%	-5%
SMILES	Nrf2 activator	Nrf2 block	CCT chaperon mod	A549 tox	TCR activator	AT treatment
O=C(N/N=C/C=C/c1ccco1)c1ccccc1Cl	11µM*	14%	-1	3%	4%	3%
Cc1csc2c(N3CCN(C(=S)Nc4ccc(F)cc4F)CC3)ncnc12	1%	18µM*	-2	-5%	2%	17%
NC(=O)c1cc(S(=O)(=O)Nc2ccc(OC(F)(F)F)cc2)cs1	0%	18µM*	-2	-3%	-18%	0%
Cc1ccc2cc(CN(Cc3ccc4c(c3)OCO4)Cc3nnnn3Cc3ccco3)c(=O)[nH]c2c1	4%	?	3	-19%	1%	-1%
Cc1ccc(NS(=O)(=O)c2cc3c(cc2N2CCC2)NC(=O)CC3)cc1C	·	?	·	10%	·	·
Cc1ccc(NC(=O)c2cnn(-c3ccccc3)c2NC(=O)c2ccco2)cc1C	3%	16%	-39*	-12%	1%	0%
Nc1cc(=O)nc(SCC(=O)Nc2ccc(F)cc2)n1-c1cccc(Cl)c1	5%	?	·	10%	·	·
COc1cc2ccccc2cc1C(=O)N1CCCC1	0%	?	0	1%	-16%	1%
Cc1ccc(NC(=O)Nc2cn(C)c(=O)c3ccccc23)c(Cl)c1	5%	-16%	·	5%	·	·
Cc1nn(C)cc1CN(C)C(=O)c1nn2c(c1Br)NC(c1cccs1)CC2C(F)(F)F (stereo not given)	0%	-27%	0	-16%	-4%	-3%
CCOC(=O)Cc1csc(NC(=S)NC(=O)c2ccc(C)cc2)n1	-3%	2.1µM*	2	-10%	6%[46.1 µM]	-2%
O=C(CSc1ncn[nH]1)NNC(=O)c1ccccc1	0%	5%	1	-2%	8%	-1%
CCOC(=O)C1CCN(C(=O)COc2ccc(N(C)S(=O)(=O)c3ccc(C)cc3)cc2)CC1	2%	-1%	1	3%	5%	9%
CC(=O)C[C@H](O)CC(=O)[C@@H]1OC(=O)[C@H](C)C/C=C\Cc2ccccc21	1%	6%	-1	10%	-4%	2%
CC1CCC2C(=O)N(c3ccc(Cc4ccncc4)cc3)C(=O)C2C1 (stereo not given)	-1%	10µM*	-3	-14%	-7%	3%
CCS(=O)(=O)N1CCN(c2ccccc2)CC1	0%	-1%	-40*	-10%	3%	1%
COc1cc2c(cc1OC)CN(C(=O)c1ccc([N+](=O)[O-])o1)CC2	13µM*	1%	-5	?	1%	15%
COc1ccccc1N1CCN(C(=O)c2cnc(N3CCCCC3)c3ccccc23)CC1	-1%	·	·	-10%	·	·
CC(=O)c1ccc(NC(=O)CSc2nc(=O)n(CCN3CCOCC3)c3c2CCC3)cc1	3%	-1%	-1	1%	6%	3%
